Among the data in article PMC12864922, “TDP-43 directly inhibits mRNA accumulation in neurites through modulation of mRNA stability” are binding signal values, retold here.

B1: ENSMUSG00000061578.1206|Ksr2 (ssRNA)
RNA: GGGAGUUCUACAGUCCGACGAUCGCUUCGAUAUCCGCAUGCUAUAUGGACACACUAGAAAGCCCAUCCUAGGUCUUUCCAUGGUCUCUCACACCCCUGUCCCCGUCCCCUCCACCCCCCGGCAGCAUGCUUCACUCUAUGAAUGAGCCGCUGGGAUAUUGACAUGGAGAUGUGUUGAUGGAAAAAGCCUCCACACCCAACAUAACUCUCCAGAGAGAUAUUGAAAGUGAUGGGCAGAGAGUCUGACAAUGACCCAGGGGUCAUUGUGAGUCCUAGGCUGAAUCUGUAAUGGGGUCCAAAGUGCCUCUUGCGGUCGCACUAGUGUGGAAUUCUCGGGUGUCAAGG
B2: ENSMUSG00000022095.184|Fam160b2|231:244;246:260 (ssRNA)
RNA: GGGAGUUCUACAGUCCGACGAUCGCUUCGAUAUCCGCAUGCUACAGGCAUUACCUCACAACAGGCCUGCAGUUGUUGGCUUCCCUCCUGGGCAAGGAGGAGCAGGCCAGAGCCCCUUUUGCUUCCUUUUCCUGCCCAUGCCACCUCUCGAAGCCGGGCACAGGUUGCCAGGAGGUGACAUGAAAGAGGAGGAAACUCCAUGACCUCUACAUCCCCCGCAGUCCUCCCAGCGGGGGAGGACUUCUCUGCUGCUCCGAAGAACAUCAUGCACUCCACACACACACACACACACACACACACACACCUCUUGCGGUCGCACUAGUGUGGAAUUCUCGGGUGUCAAGG
B3: ENSMUSG00000022095.185|Fam160b2 (ssRNA)
RNA: GGGAGUUCUACAGUCCGACGAUCGCUUCGAUAUCCGCAUGCUAUUACCUCACAACAGGCCUGCAGUUGUUGGCUUCCCUCCUGGGCAAGGAGGAGCAGGCCAGAGCCCCUUUUGCUUCCUUUUCCUGCCCAUGCCACCUCUCGAAGCCGGGCACAGGUUGCCAGGAGGUGACAUGAAAGAGGAGGAAACUCCAUGACCUCUACAUCCCCCGCAGUCCUCCCAGCGGGGGAGGACUUCUCUGCUGCUCCGAAGAACAUCAUGCACUCCUGUGUGUGUGUGUGAGUGUGUGUGUGUGUGUGUGUGCUCUUGCGGUCGCACUAGUGUGGAAUUCUCGGGUGUCAAGG
B4: ENSMUSG00000022095.191|Fam160b2 (ssRNA)
RNA: GGGAGUUCUACAGUCCGACGAUCGCUUCGAUAUCCGCAUGCUACCUGGGCAAGGAGGAGCAGGCCAGAGCCCCUUUUGCUUCCUUUUCCUGCCCAUGCCACCUCUCGAAGCCGGGCACAGGUUGCCAGGAGGUGACAUGAAAGAGGAGGAAACUCCAUGACCUCUACAUCCCCCGCAGUCCUCCCAGCGGGGGAGGACUUCUCUGCUGCUCCGAAGAACAUCAUGCACUCCUGUGUGUGUGUGUGAGUGUGUGUGUGUGUGUGUGUGUGUGUGUGUGUGUAUGUGUGUGUAUAUGUGUGUGUGCUCUUGCGGUCGCACUAGUGUGGAAUUCUCGGGUGUCAAGG
B5: ENSMUSG00000022095.193|Fam160b2 (ssRNA)
RNA: GGGAGUUCUACAGUCCGACGAUCGCUUCGAUAUCCGCAUGCUAGGAGCAGGCCAGAGCCCCUUUUGCUUCCUUUUCCUGCCCAUGCCACCUCUCGAAGCCGGGCACAGGUUGCCAGGAGGUGACAUGAAAGAGGAGGAAACUCCAUGACCUCUACAUCCCCCGCAGUCCUCCCAGCGGGGGAGGACUUCUCUGCUGCUCCGAAGAACAUCAUGCACUCCUGUGUGUGUGUGUGAGUGUGUGUGUGUGUGUGUGUGUGUGUGUGUGUGUAUGUGUGUGUAUAUGUGUGUGUGUGUGUGUAUGUGCUCUUGCGGUCGCACUAGUGUGGAAUUCUCGGGUGUCAAGG
B6: ENSMUSG00000022095.194|Fam160b2 (ssRNA)
RNA: GGGAGUUCUACAGUCCGACGAUCGCUUCGAUAUCCGCAUGCUAGGCCAGAGCCCCUUUUGCUUCCUUUUCCUGCCCAUGCCACCUCUCGAAGCCGGGCACAGGUUGCCAGGAGGUGACAUGAAAGAGGAGGAAACUCCAUGACCUCUACAUCCCCCGCAGUCCUCCCAGCGGGGGAGGACUUCUCUGCUGCUCCGAAGAACAUCAUGCACUCCUGUGUGUGUGUGUGAGUGUGUGUGUGUGUGUGUGUGUGUGUGUGUGUGUAUGUGUGUGUAUAUGUGUGUGUGUGUGUGUAUGUGUGUGUGCUCUUGCGGUCGCACUAGUGUGGAAUUCUCGGGUGUCAAGG
B7: ENSMUSG00000022095.184|Fam160b2 (ssRNA)
RNA: GGGAGUUCUACAGUCCGACGAUCGCUUCGAUAUCCGCAUGCUACAGGCAUUACCUCACAACAGGCCUGCAGUUGUUGGCUUCCCUCCUGGGCAAGGAGGAGCAGGCCAGAGCCCCUUUUGCUUCCUUUUCCUGCCCAUGCCACCUCUCGAAGCCGGGCACAGGUUGCCAGGAGGUGACAUGAAAGAGGAGGAAACUCCAUGACCUCUACAUCCCCCGCAGUCCUCCCAGCGGGGGAGGACUUCUCUGCUGCUCCGAAGAACAUCAUGCACUCCUGUGUGUGUGUGUGAGUGUGUGUGUGUGUGCUCUUGCGGUCGCACUAGUGUGGAAUUCUCGGGUGUCAAGG
B8: ENSMUSG00000022095.183|Fam160b2 (ssRNA)
RNA: GGGAGUUCUACAGUCCGACGAUCGCUUCGAUAUCCGCAUGCUACGGCGCCAGGCAUUACCUCACAACAGGCCUGCAGUUGUUGGCUUCCCUCCUGGGCAAGGAGGAGCAGGCCAGAGCCCCUUUUGCUUCCUUUUCCUGCCCAUGCCACCUCUCGAAGCCGGGCACAGGUUGCCAGGAGGUGACAUGAAAGAGGAGGAAACUCCAUGACCUCUACAUCCCCCGCAGUCCUCCCAGCGGGGGAGGACUUCUCUGCUGCUCCGAAGAACAUCAUGCACUCCUGUGUGUGUGUGUGAGUGUGUGUGCUCUUGCGGUCGCACUAGUGUGGAAUUCUCGGGUGUCAAGG
B9: ENSMUSG00000022095.186|Fam160b2 (ssRNA)
RNA: GGGAGUUCUACAGUCCGACGAUCGCUUCGAUAUCCGCAUGCUACACAACAGGCCUGCAGUUGUUGGCUUCCCUCCUGGGCAAGGAGGAGCAGGCCAGAGCCCCUUUUGCUUCCUUUUCCUGCCCAUGCCACCUCUCGAAGCCGGGCACAGGUUGCCAGGAGGUGACAUGAAAGAGGAGGAAACUCCAUGACCUCUACAUCCCCCGCAGUCCUCCCAGCGGGGGAGGACUUCUCUGCUGCUCCGAAGAACAUCAUGCACUCCUGUGUGUGUGUGUGAGUGUGUGUGUGUGUGUGUGUGUGUGUGCUCUUGCGGUCGCACUAGUGUGGAAUUCUCGGGUGUCAAGG
B10: ENSMUSG00000022095.190|Fam160b2 (ssRNA)
RNA: GGGAGUUCUACAGUCCGACGAUCGCUUCGAUAUCCGCAUGCUAUUCCCUCCUGGGCAAGGAGGAGCAGGCCAGAGCCCCUUUUGCUUCCUUUUCCUGCCCAUGCCACCUCUCGAAGCCGGGCACAGGUUGCCAGGAGGUGACAUGAAAGAGGAGGAAACUCCAUGACCUCUACAUCCCCCGCAGUCCUCCCAGCGGGGGAGGACUUCUCUGCUGCUCCGAAGAACAUCAUGCACUCCUGUGUGUGUGUGUGAGUGUGUGUGUGUGUGUGUGUGUGUGUGUGUGUGUAUGUGUGUGUAUAUGUGCUCUUGCGGUCGCACUAGUGUGGAAUUCUCGGGUGUCAAGG
B11: ENSMUSG00000022095.192|Fam160b2 (ssRNA)
RNA: GGGAGUUCUACAGUCCGACGAUCGCUUCGAUAUCCGCAUGCUACAAGGAGGAGCAGGCCAGAGCCCCUUUUGCUUCCUUUUCCUGCCCAUGCCACCUCUCGAAGCCGGGCACAGGUUGCCAGGAGGUGACAUGAAAGAGGAGGAAACUCCAUGACCUCUACAUCCCCCGCAGUCCUCCCAGCGGGGGAGGACUUCUCUGCUGCUCCGAAGAACAUCAUGCACUCCUGUGUGUGUGUGUGAGUGUGUGUGUGUGUGUGUGUGUGUGUGUGUGUGUAUGUGUGUGUAUAUGUGUGUGUGUGUGUGCUCUUGCGGUCGCACUAGUGUGGAAUUCUCGGGUGUCAAGG
B12: ENSMUSG00000022095.186|Fam160b2|219:232;234:260 (ssRNA)
RNA: GGGAGUUCUACAGUCCGACGAUCGCUUCGAUAUCCGCAUGCUACACAACAGGCCUGCAGUUGUUGGCUUCCCUCCUGGGCAAGGAGGAGCAGGCCAGAGCCCCUUUUGCUUCCUUUUCCUGCCCAUGCCACCUCUCGAAGCCGGGCACAGGUUGCCAGGAGGUGACAUGAAAGAGGAGGAAACUCCAUGACCUCUACAUCCCCCGCAGUCCUCCCAGCGGGGGAGGACUUCUCUGCUGCUCCGAAGAACAUCAUGCACUCCACACACACACACACACACACACACACACACACACACACACACCUCUUGCGGUCGCACUAGUGUGGAAUUCUCGGGUGUCAAGG

Whole data set: some 9,900 sequences, median “r (bound/input frequency ratio)” near 0.7, cut for the highest 2% near 6.5. The sample holds the highest values, similar sequences and a random draw of the others, so the mix is not that of the screen.

For this experiment, the target named is TDP-43 (Homo sapiens, UniProt Q13148 1-414). Description: RNA Bind-n-Seq with designed 260-mer pool; 25 mM Tris-HCl, 150 mM KCl, 3 mM MgCl2, BSA (printed 500 mg/mL), 20 units/mL SUPERase IN; pH not stated; 500 nM RNA pool, 1 h, 4 C; TDP-43 5, 50, 500 nM; high values mean tight binding. The following applies: protein: recombinant; tags: SBP (GST cleaved off with PreScission; pGEX-GST-SBP). The method, boiled down: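 The incubation lasted 1 h at 4 °C and used 500 nM of an in vitro-transcribed 260-nt 3′ UTR oligo pool with recombinant SBP-tagged TDP-43 at 5, 50 or 500 nM immobilized on streptavidin beads. It took place in 25 mM Tris-HCl, 150 mM KCl, 3 mM MgCl2, BSA and SUPERase IN. Bound RNA was washed, eluted with biotin, converted to cDNA, PCR-amplified and sequenced to give R, each oligo's normalized abundance in the bound sample divided by that in input. Two independent protein batches provided the duplicates.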
Sequence of TDP-43 (Q13148 whole entry): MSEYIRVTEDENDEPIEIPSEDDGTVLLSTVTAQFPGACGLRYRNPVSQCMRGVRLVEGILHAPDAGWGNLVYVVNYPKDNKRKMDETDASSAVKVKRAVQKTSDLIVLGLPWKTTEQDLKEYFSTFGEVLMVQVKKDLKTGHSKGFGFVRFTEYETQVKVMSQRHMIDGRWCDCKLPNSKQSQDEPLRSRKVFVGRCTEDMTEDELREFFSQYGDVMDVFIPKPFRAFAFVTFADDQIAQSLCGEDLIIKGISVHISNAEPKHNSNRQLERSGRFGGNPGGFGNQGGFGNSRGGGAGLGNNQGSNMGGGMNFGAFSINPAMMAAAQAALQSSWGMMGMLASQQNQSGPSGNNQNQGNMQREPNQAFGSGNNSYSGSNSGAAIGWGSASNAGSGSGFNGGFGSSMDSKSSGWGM
For the molecule B1, the binding signal was 0.481 R (bound/input frequency ratio).
As for B2, the binding signal is 3.13 R (bound/input frequency ratio).
With B3 the figure was 4.85 R (bound/input frequency ratio); with B4, 5.73 R (bound/input frequency ratio); with B5, 8.43 R (bound/input frequency ratio).
With B6 the figure was 7.48 R (bound/input frequency ratio); with B7, 3.46 R (bound/input frequency ratio); with B8, 1.73 R (bound/input frequency ratio).
With B9 the figure was 6.14 R (bound/input frequency ratio); with B10, 7.2 R (bound/input frequency ratio).
Take B11: the binding signal was 8.2 R (bound/input frequency ratio).
As for B12, the figure is 2.91 R (bound/input frequency ratio).
